Measurements: the supplement of paper PMC11417369
Over roughly 25,000 sequences, “ln(normalized median fluorescence intensity)” has its median near 9.7; the highest 2% begin near 11. The sample as a whole holds a higher share of the highest values than the screen did.

Each sequence was assayed on PfAP2-HC AP2 domain (GST-tagged) (assay: gcPBM binding intensity (ln(normalized median fluorescence intensity)); higher = stronger DNA binding).
Method in brief: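 Binding intensity is defined as the maximum Masliner-normalised natural-log median intensity across replicate spots for either probe orientation. It was measured on an Agilent 4 × 180k array of primer-extended double-stranded 36-bp intergenic genomic probes and negative controls, to which GST-tagged P. falciparum DNA-binding domains made in E. coli were applied for 1 h in 1× PBS with 1% milk, 0.2 mg/ml BSA, 0.5% salmon testes DNA and 0.03% Triton X-100. Detection was by Alexa488 anti-GST antibody and scanning at 488 nm.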

Sequence | gcPBM binding intensity (ln)
ACTTGTAAGAAACACACACACACACCGATATATATA [CACACA_site4594] | 11.2
ATACATCAAGGACACACACACACACGCACACGCACA [CACACA_site6310] | 10.7
AAAAACCATGGGCACACACACATAATATATAATATA [CACACA_site1425] | 10.4
TTTTTTTCTTTTCAAACACACAATTGGTATATATTA [CACACA_site3320] | 9.81
AAAAGAGAAATGGGCACACACACACCGATTATATAT [CACACA_site4942] | 11
ATAAATAAAAACACAAAACAAAACAAAACAAAACAA [CACACA_negctrl_site1257] | 9.61
TATAAATATATATATACACACACATACACAAAAAAA [CACACA_site9191] | 10.5
AGAGCATAATAAAACACACACATACATACATATATA [CACACA_site935] | 10.3
AGCACATTATTCAAAAGTACAAATAGGTATTGTATA [XGTACX_site6107] | 9.59
AAAATTGAACCTGACAAGGTATTTTATTATTTATTA [TGCATGCA_negctrl_site181] | 9.44
AAAAAAAACGGACACACACACATACAAAATATATAT [CACACA_site4910] | 10.8
TTATTTTACTTTTATGCAACTAAAAATATTGCTATA [XGTACX_negctrl_site277] | 9.6
TTTATTAAGAAACACACACACACACCCAAAATAAAA [CACACA_site242] | 10.5
ATTTCATAAATTAAACGTACATAATACACACACATG [XGTACX_site4155] | 11
AAAATACACGCATACACACACACACCCACCCATATA [CACACA_site639] | 11.5
AAAATATATACACAAACATGCATATAATAAATAAAT [TGCATGCA_site711] | 9.99
TATATATAGAAACACACACACACATATATATATATT [CACACA_site2539] | 11.3
TGAACACAGACAAATACACACAAAAAAAATAAATAA [CACACA_site4298] | 10
TTTCTTTTTTTTTTTTTTTCTTTTTTTTTTTTTTTC [CACACA_negctrl_site1025] | 9.2

Sequence | gcPBM binding intensity (ln)
TACATATACATATACACACACACACCCAAATAAATA [CACACA_site1344] | 10.5
TGAATAAATCAAAGCACACATACACCCACATATATA [CACACA_site286] | 10.2
CAATATATTTGATTTACACACTTACAATGTATTTAA [CACACA_site5632] | 9.79
TATCCATATTTGTTCACACACACACCGATTTATATA [CACACA_site5888] | 10.2
AAAATACACAGACACACACACATATAAATAAATATT [CACACA_site7871] | 10.8
AAATTATATACCACAGTGCAAAAGGCAGGTATACGT | 9.91
AAAAAAAAAAAAAACACACACACAATAGTATATAAA [CACACA_site957] | 10.3
ATATATCTATATGTGTGTACATATAAGTATTTATAT [XGTACX_site5333] | 9.87
ATTTACATAAATTGCATATATCGATGTAAATAAATA [CACACA_negctrl_site1150] | 9.5
ATAGAAATATATATATGTACATATAGATAAATCTAT [XGTACX_site7833] | 9.75
AAACAACATGGACACGCACACACAAAAAAAGCATGC [CACACA_site73] | 10.7
TAACATATCTTTAATACACACTTAAAAAAGTACTTA [CACACA_site4532] | 9.41
ACCTATTTCAAACACACACACACACTAGCAAACATA [CACACA_site4695] | 10.9
AATTAAACTCACACCACACACAAAAAAAAAAAAAAA [CACACA_site693] | 10.3
AAAAAAATAAAGGATATACACACTAATTATATATAT [CACACA_site2812] | 9.81
TTTTATAAATATTATACATGCATAATGATAAAAAAA [TGCATGCA_site927] | 9.55
TATAGATACCTATACACACACACACGGACATATATA [CACACA_site7585] | 10.8
TATATATATGGACACACACACACATATATATATATA [CACACA_site6121] | 11.3
AAGAAAAAAAAAATTACACACTGCGGACATACACAA [CACACA_site4838] | 9.98

Sequence | gcPBM binding intensity (ln)
CACCCACCCAGACACACACACACAAAAAAAAAAAGA [CACACA_site499] | 11.2
AAAAAAGAATAGCACACACACATATATAAATATAAA [CACACA_site4518] | 10.5
TCTTTTTTTTTACATACTTTTTTCCTTTTTTTTTTA [CACACA_negctrl_site1429] | 9.71
TATATAAATATACATTGTACTCAACATTTTCATTAA [XGTACX_site3690] | 9.62
CAGTTTAATTTACATAGTACATAATATTTTAATTTT [XGTACX_site1793] | 9.65
TTATTTTTATTATTTTGTATATATATTTATAGAAAA [XGTACX_negctrl_site465] | 9.28
TGAACACCCACAAATACACACAAAAAAAATAAATAA [CACACA_site248] | 10.6
AAAAAAAAAAAAAACACACACACAAATACAAATACA [CACACA_site414] | 11.5
AAGTTCAAAATAAATGGTACAGAAGTATATATATCA [XGTACX_site174] | 9.75
TCTTTTAAACAGTACACACACACATATATATATATA [CACACA_site924] | 10.7
AATAAATTGGTATGTTGTACAAAGTAACCATCGATT [XGTACX_site2823] | 9.75
AATGAACAGACGAGCACACACACACCCATATATATA [CACACA_site1018] | 10.9
ATAATAAGGTTAAGCACACATATTACATATATAACT [CACACA_site3356] | 10
AAAAAAAATATAAGTGGTACTCACATAAAGACATAT [XGTACX_site3709] | 9.93
ACAAGAATACACCACGCACACACACTAGAGAAAAAA [CACACA_site9276] | 11.6
ATAAATATAGGACACACACACATATTATATATATAT [CACACA_site5658] | 10.5
ATAATATGAAAACACACACACACACTAGAAAAAAAA [CACACA_site5153] | 10.9
CATATACATAAACACACACACACATAAATAAATATA [CACACA_site4864] | 10.6
